Measured values taken from PubChem BioAssay (NCATS).
Records with an inconclusive call do not appear. Where a call stands in place of a potency, no number is given. A number with no mark means an inactive call. Active and inactive are the calls of the source. Calls follow the shape of the dose curve; as a rule, active = well fitted inhibition curve with a large enough effect; inconclusive = small, poorly fitted or top-dose-only effect; inactive = flat fitted curve, though single readings scatter.

Test: P-glycoprotein substrates identified in KB-8-5-11 adenocarcinoma cell line, qHTS therapeutic library screen (AID 1346987); also: nearly all actives have a fitted effect of over 65% in size
Details: KB-8-5-11 (P-gp overexpressing) viability, CellTiter-Glo, 72 h; series mostly up to 44.5 µM
In short: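 In this qHTS, P-gp-rich KB-8-5-11 cells received library compounds across a concentration range. Viability was quantified by luminescence after 72 h at 37 degree C.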
Potency is read from the fitted curve at half-maximal effect.

| Compound | Potency | activity change, negative = cytotoxicity |
| --- | --- | --- |
| COc1ccc(S(=O)(=O)Nc2cc(Cl)cc(Cl)c2OC)cc1N1CCNCC1 | inactive |  |
| COC1CC(O[C@H]2CC[C@]3(C)C4CC[C@]5(C)C(C6=CC(=O)OC6)=CCC56OC46CC[C@@H]3C2)OC(C)C1O[C@@H]1O[C@H](CO[C@@H]2O[C@H](CO)[C@@H](O)[C@H](O)[C@H]2O)[C@@H](O)[C@H](O)[C@H]1O (some centres undefined) | 3.1 µM (active) |  |
| COC(=O)/C=C/C=C/C(=O)OC1C=C2COC(=O)C2(O)C2(C)CCCC(C)(C)C12 (centres undefined) | inactive |  |
| CCCCC1CCC(c2nc(-c3ccncc3)no2)CC1 (centres undefined) | inactive |  |
| C/C=C/C=C/C(=O)O[C@@H]1C=C2COC(=O)[C@]2(O)[C@@]2(C)CCCC(C)(C)[C@H]12 | inactive |  |
| COC(=O)c1ccc2c(c1)[nH]c1ncnc(NCCCN3CCCCC3)c12 | inactive |  |
| CC(O)C(C)n1ncn(-c2ccc(N3CCN(c4ccc(OCC5COC(Cn6cncn6)(c6ccc(Cl)cc6Cl)O5)cc4)CC3)cc2)c1=O (centres undefined) | 14.6 µM (active) |  |
| CC[C@H]1CN(c2nc(N)c(C(N)=O)nc2Cl)CCN1C1CCN(Cc2ccc(Cl)cc2)CC1 | inactive |  |
| O=C(Nc1nc2cc(C(F)(F)F)cc(NC3CC3)n2n1)c1cccnc1 | 2.91 µM (active) |  |
| CCNC1(C(N)=O)CCN(c2ncnc3c2nc(-c2ccccc2Cl)n3-c2ccc(Cl)cc2)CC1 | inactive |  |
| CCC(C)/C=C(C)/C=C/C1=CC2=CC(=O)C3(C)OC(C)(O)C(C(=O)OC)C3C2=CO1 (centres undefined) | inactive |  |
| NS(=O)(=O)c1ccc(NC(=O)Nc2ccc(F)cc2)cc1 | inactive |  |
| C[C@H]1[C@H](/C=C/c2ccc(-c3ccccc3C#N)cn2)[C@@H]2[C@@H](C)OC(=O)[C@@H]2C[C@@H]1C | 16.4 µM (active) |  |
| CC(C)C[C@@H]1NC(=O)[C@@H]2C[C@@]34C[C@@H]5[C@@]6(C)CCCC(C)(C)C6CC[C@@]5(C)N(c5ccccc53)[C@H]4N2C1=O (some centres undefined) | inactive |  |
| CCn1c(-c2nonc2N)nc2c(C#CCO)ncc(OCCCN)c21 | inactive |  |
| CC(/C=C/C(=O)NO)=C\[C@@H](C)C(=O)c1ccc(N(C)C)cc1 | 0.58 µM (active) |  |
| CC[C@@H](C)[C@@H]1OC2(C=C[C@H]1C)C[C@@H]1C[C@H](C/C=C(\C)[C@H](O[C@H]3C[C@H](OC)[C@H](O[C@H]4C[C@H](OC)[C@H](NC(C)=O)[C@H](C)O4)[C@H](C)O3)[C@H](C)/C=C/C=C3\CO[C@H]4[C@H](O)C(C)=C[C@@H](C(=O)O1)[C@@]34O)O2 (some centres undefined) | 10.1 µM (active) |  |
| CCC(C)C(=O)O[C@H]1[C@H](O)[C@@]2(COC(C)=O)C(CC1(C)C)C1=CCC3[C@@]4(C)CC[C@H](O[C@@H]5O[C@H](C(=O)O)[C@@H](O)[C@H](O)[C@H]5O)[C@@](C)(CO)C4CC[C@@]3(C)[C@]1(C)C[C@@H]2O (some centres undefined) |  | -11.3% [at 9.29 µM] |
| Cc1c(C2=CCN(C(=O)N(C)C(C)C)CC2)nnn1-c1cccnc1F | inactive |  |
| Cc1sc2c(c1C)C(c1ccc(Cl)cc1)=N[C@H](CC(=O)NCCCCNC(=O)COc1cccc3c1C(=O)N([C@H]1CCC(=O)NC1=O)C3=O)c1nnc(C)n1-2 | inactive |  |

| Compound | Potency | activity change, negative = cytotoxicity |
| --- | --- | --- |
| C/C(=C\CCC(C)C1=CCC2(C)OC3=C(CC12)C(=O)C(O)CC3)CO (centres undefined) | inactive |  |
| C=C(C(=O)OC)[C@@H]1CC=C2C=CC(=O)[C@H](C)[C@@]2(C)C1 | inactive |  |
| CC(NC(=O)Cc1cc(F)cc(F)c1)C(=O)NC1C(=O)N(C)c2ccccc2-c2ccccc21 (centres undefined) | 14.6 µM (active) |  |
| Cc1cc(C)c(S(=O)(=O)n2cc(C)cc2C)c(C)c1 | inactive |  |
| Cc1cc2c(N3CCCC3)nc(N3CCCC3)nc2n1C | inactive |  |
| C=C1/C(=C/C=C2\CCC[C@]3(C)[C@@H]([C@H](C)CC[C@@H](O)C(C)(C)O)CC[C@@H]23)C[C@@H](O)C[C@@H]1O | inactive |  |
| Fc1ccc(-c2nc(C3CCNCC3)sc2-c2ccnc(NC3CC3)n2)cc1 | 13 µM (active) |  |
| CC1(C(=O)Nc2ccc(F)nc2)CCCN1c1nc(Nc2cc(C3CC3)[nH]n2)c2cccn2n1 (centres undefined) | 2.31 µM (active) |  |
| CNC(C)C(=O)NC(C(=O)N1CCCC1C(=O)Nc1snnc1-c1ccccc1)C1CCCCC1 (centres undefined) | inactive |  |
| Cc1cn(CCN2CCN(c3ccccc3-c3cc(C#N)cc(C(=O)NCCCN4CCCC4)c3)CC2)c2ccccc12 | 18.4 µM (active) |  |
| CN(C)CC#CCCC(=O)C(O)(c1ccccc1)C1CCC1 (centres undefined) | inactive |  |
| CC(C)C(C)C(O)C1CC23CC(=O)C4(O)C(=C2CCC3C1C)C=CC1(O)CC(O)CCC14C (centres undefined) | inactive |  |
| C[C@@H]1CC[C@@]23CC[C@]4(C)[C@@](C=CC5[C@@]6(C)CC[C@H](O)C(C)(C)C6CC[C@]54C)(OC2=O)C3[C@H]1C (some centres undefined) | inactive |  |
| Cc1cc2sc(NC(=O)Cc3ccccc3)nc2cc1Cl | inactive |  |
| COc1cc(NC(=O)c2cc(C3CC3)on2)c(OC)cc1Cl | inactive |  |
| CCCCNc1ncc2c(-c3ccc(S(=O)(=O)N4CCOCC4)cc3)nn(C3CCC(O)CC3)c2n1 (centres undefined) | 7.31 µM (active) |  |
| C=C1CCC[C@]2(C)CC/C(=C(/CO)C(=O)OC)C[C@@H]12 | inactive |  |
| CCOC(=O)N1CCC(N2CCC[C@@H](NC(=O)c3ccccc3C)C2)CC1 | inactive |  |
| COc1ccc(CNCc2cccc3ccccc23)cc1 | inactive |  |
